Compounds without any hit were thinned out: in the full panel of roughly 83,000, 20% have a hit.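 A percent growth of 40 corresponds to 60% growth inhibition; 0 means no net growth; -100 means all cells died. Active threshold: below 10.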 The source made the active and inactive calls.

The assay concerns MDA-MB-468 breast. Description: NCI-60 one-dose screen, 48 h (100 = growth as untreated, 0 = no growth, -100 = all killed). The conditions noted are these: 10 µM unless noted.
As for `Cn1c(NCCc2ccc(O)c(O)c2)nc2c1c(=O)n(Cc1ccc(Br)cc1)c(=O)n2C`, the growth was 43.3% (inactive).

For the compound `Cc1cc(C(=O)CCCC(=O)c2cc(C)c(O)c(C)c2)cc(C)c1O`, the growth is -3.17% (active).

Take `Fc1ccc(/C=C/c2cc(/C=C/c3ccc(F)cc3)n(-c3cc(F)cc(F)c3)n2)cc1`: the growth is 108% (inactive).

Turning to `CC(C)C/C(=N\NC(=O)c1ccncc1)c1cc(Cl)ccc1O`, the growth is -1.67% (active).

As to `COc1cccc(/C=C\C(=O)c2ccccc2)c1`, the growth is 69.4% (inactive).

(Values after PubChem BioAssay (NCI).)
